# Test results from PubChem BioAssay AID588342 (National Center for Advancing Translational Sciences (NCATS), 2011).
# About 25,000 (6.9%) of roughly 360,000 compounds were called active. Another 9% or so got no clear call; they are omitted. Shown is part of a subset that was picked to be rich in actives. Unmarked numbers belong to inactive results. Calls follow the shape of the dose curve; as a rule, active = well fitted inhibition curve with a large enough effect; inconclusive = small, poorly fitted or top-dose-only effect; inactive = flat fitted curve, though single readings scatter.
# Target: Luciferin 4-monooxygenase (Photinus pyralis) (UniProt P08659)
# Sequence (P08659 whole entry, looked up): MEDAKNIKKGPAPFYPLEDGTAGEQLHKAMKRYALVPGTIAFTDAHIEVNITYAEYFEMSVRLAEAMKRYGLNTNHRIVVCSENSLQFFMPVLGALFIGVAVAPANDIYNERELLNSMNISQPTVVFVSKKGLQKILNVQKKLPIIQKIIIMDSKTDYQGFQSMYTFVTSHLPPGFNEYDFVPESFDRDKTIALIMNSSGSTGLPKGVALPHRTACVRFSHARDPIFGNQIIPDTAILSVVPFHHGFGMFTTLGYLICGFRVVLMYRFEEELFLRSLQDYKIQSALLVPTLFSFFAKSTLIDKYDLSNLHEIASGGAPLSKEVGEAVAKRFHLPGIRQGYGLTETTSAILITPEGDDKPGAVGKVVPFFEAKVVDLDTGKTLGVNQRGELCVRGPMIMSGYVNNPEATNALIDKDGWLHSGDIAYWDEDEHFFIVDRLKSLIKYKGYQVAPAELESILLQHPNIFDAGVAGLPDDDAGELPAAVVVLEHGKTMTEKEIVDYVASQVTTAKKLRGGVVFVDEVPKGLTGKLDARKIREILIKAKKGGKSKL
# Experiment: qHTS profiling assay for firefly luciferase inhibitor/activator using purifed enzyme and Km concentrations of substrates (counterscreen for miR-21 project); also: nearly all actives have a fitted effect of over 55% in size;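 as to activity change, negative = inhibition: plate controls were vehicle for no effect and reference inhibitor for full effect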
# Conditions: purified FLuc, luminescence inhibition; series mostly up to 57.5 µM; activity change, negative = inhibition: at the top concentration
# Method in brief: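 Purified P. pyralis luciferase, 10 nM final, with Km-level 10 uM D-luciferin and 10 uM ATP in 50 mM Tris acetate pH 7.5, 10 mM Mg acetate, 0.01% Tween-20, 0.05% BSA; 6-point qHTS titration about 60 µM downward; luminescence read.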
# Potency is read from the fitted curve at half-maximal effect.
Structure (SMILES),"activity change, negative = inhibition [%]",Potency
O=C(/C=C/Nc1ccccc1)c1cnc(-c2ccccc2)s1,-5.04,
Cc1ccc(NC(=O)CSc2nc3c([nH]c4ccccc43)c(=O)n2-c2ccccc2)c(C)c1,-2.12,
COC(=O)c1ccc(/C=N/NC(=O)C(=O)N2CCCCCC2)cc1,-1.34,
CCC1(CC)NC(=O)N(CC(=O)OCC(=O)c2cc(C)c(C)cc2C)C1=O,2.66,
O=C(CCNS(=O)(=O)c1ccccc1)NCCCc1ccccc1,-1.01,
NC(=O)COc1ccc(NC(=O)c2ccccc2-c2ccccc2)cc1,0.603,
CC(C)Cc1nnc(NC(=O)CCNC(=O)c2ccccc2Cl)s1,-0.694,
COc1ccccc1-c1nnc(NC(=O)c2ccc3ncsc3c2)o1,,13.5 µM (active)
CCCc1ccc(C(=O)COC(=O)CN2C(=O)NC3(CCCCC3C)C2=O)cc1 (stereo not given),,26.9 µM (active)
Cc1ccc(OCc2nc3ccccc3n2C)cc1,,3.01 µM (active)
CC(NC(=O)c1cc(Sc2ccc(F)cc2F)nc2ccccc12)c1ccccc1 (stereo not given),4.18,
COc1cccc(/C=N\NC(=O)C2=NNC(=O)C2C)c1O (stereo not given),,6.01 µM (active)
COc1ccc2oc(=O)c(C(=O)N3CCCc4ccccc43)cc2c1,3.4,
Cc1ccc2c(N)c(C(=O)c3ccccc3)sc2n1,,21.3 µM (active)
Cc1ccc2[nH]c(=O)c(CC(=O)O)c(-c3ccccc3)c2c1,-8.3,
COc1ccc(NC(C)=O)cc1NC(=O)CN1CCN(c2ccc(F)cc2)CC1,1.43,
CCOC(=O)c1ccc(CN(Cc2ccccc2)S(=O)(=O)c2ccc(Cl)cc2)cc1,-11.5,
CN1CCN(S(=O)(=O)c2cccc(C(=O)O)c2)CC1,-0.781,
CCCCn1c(SCc2ncc(-c3ccccc3)o2)nc2cc(S(N)(=O)=O)ccc21,-17.5,
Cc1ccc2nc(Nc3ccccc3)cc(C)c2c1,,23.9 µM (active)
O=C(NCCS(=O)(=O)N1CCN(c2ccc(F)cc2)CC1)c1ccc2c(c1)OCO2,0.656,
S=C(NNC(=S)NC1CC2CCC1C2)NC1CC2C=CC1C2 (stereo not given),-0.235,

Structure (SMILES),"activity change, negative = inhibition [%]",Potency
Cc1ccccc1-c1nc2cc(NC(=O)c3cccc(OCCC(C)C)c3)ccc2o1,-3.07,
Cc1ccccc1NC(=O)c1cc2c([nH]c1=O)CC(C)(C)CC2=O,-15.2,
Cc1cccc(-n2c(C)cc(/C=N/NC(N)=S)c2C)c1,-19.6,
CCN1CCN(C(=O)CSc2ccc(C)cc2)CC1,-14.3,
Cc1cc(C(=O)Nc2cccc(C(F)(F)F)c2)c2c(C)nn(-c3cccc(F)c3)c2n1,-8.84,
O=C(C1COc2ccccc2O1)N(Cc1cccnc1)c1nc2c(F)cc(F)cc2s1 (stereo not given),-10.3,
COc1ccc(NC(=O)CSc2nc3ccccc3n2CC(=O)N2CCCCC2C)cc1 (stereo not given),-2.28,
COc1ccc(/C=C(/NC(=O)c2ccco2)C(=O)Nc2ccc(C(C)=O)cc2)cc1,-4.55,
CCCSc1nc2sc3c(c2c(=O)n1-c1cccc(Br)c1)CC(C)(C)OC3,0.901,
CCOC(=O)N1CCC(NC(=O)c2ccc3nc(N4CCOCC4)sc3c2)CC1,-1.13,
N#CCC(=O)Nc1ccc(C(=O)OCC(=O)Nc2sc3c(c2C#N)CCCC3)cc1,-9.6,
C/C(=C\C(=O)c1ccccc1)Nc1cccc(O)c1,,3.38 µM (active)
O=C(CC(O)(C(F)(F)F)C(F)(F)F)Nc1ccc(Cl)c(Cl)c1,1.66,
Cc1ccccc1Nc1nnc(SCC(=O)c2cc3ccccc3o2)s1,-1.37,
CN(c1ccccc1)S(=O)(=O)c1cc(C(=O)Nc2nc3ccccc3[nH]2)ccc1Cl,-20.5,
COc1ccc(-c2cc(C(=O)N(C)Cc3ccccc3)c3ccccc3n2)cc1,,10.7 µM (active)
C/C(Cc1ccccc1)=N\NC(=O)CNC(=O)c1ccc2c(c1)OCCO2,-18,
CN(CC(=O)Nc1ccc(F)c(F)c1F)C(=O)Cn1cnc2c1c(=O)n(C)c(=O)n2C,2,
O=C(c1noc2c1CCCC2)N1CCc2ccccc2C1,,16.9 µM (active)
Cc1ccc(NC(=O)C2CC(=O)N(c3ccc4c(c3)OCCO4)C2)cc1S(=O)(=O)N1CCCCCC1 (stereo not given),2.14,
O=[N+]([O-])c1cc(-c2nc(-c3ccccc3)no2)ccc1NCc1ccco1,-8.68,
COc1ccc(-c2nnc(SCc3cccnc3)o2)cc1,,21.3 µM (active)

Structure (SMILES),"activity change, negative = inhibition [%]",Potency
CCOC(=O)c1c(C)[nH]c(C2=NNC(=NC(C)COC)SC2)c1C (stereo not given),,8.49 µM (active)
O=S(=O)(c1cccs1)N1CCc2ccccc2C1,2.65,
CCCN(CCC)CCNC(=O)c1ccc2c(c1)NC(=O)C(CS(=O)(=O)Cc1cccc(Br)c1)N2 (stereo not given),-2.74,
CCOc1ccc(OCc2ccc(C(=O)N(C)c3ccccc3)o2)cc1,-13.9,
COC(=O)c1ccc(Cn2c(SCC(=O)N(C)c3ccccc3)nc3ccccc32)cc1,-16.2,
COc1ccc(CSc2nnnn2-c2ccc(C(=O)O)cc2)cc1,0.195,
Cc1ccc2nc(CN3CCN(S(=O)(=O)c4ccc(C)c(C)c4)CC3)oc2c1,-1.02,
COc1ccc2oc(-c3ccc(C)c(NC(=O)c4sc5ccccc5c4Cl)c3)nc2c1,-8.93,
CCN(CC(=O)Nc1ccccc1C(F)(F)F)C(=O)C1CCN(C(=O)Nc2ccccc2)CC1,2.43,
O=C(CN1CCN(c2ccc(O)cc2)CC1)Nc1ccc(-c2ccccc2)cc1,2.93,
COC(=O)[C@]1(C)CCC[C@@]2(C)C3CC[C@]4(OC(C)=O)C[C@@]3(CCC21)CC4=NO (stereo not given in full),0.455,
COc1ccccc1CC(NC(C)=O)C(=O)NC1CCN(C(=O)Nc2ccccc2Cl)CC1 (stereo not given),-1.29,
Cn1nnc(NC(=S)NC(=O)c2ccccc2)n1,6.32,
COc1cccc(C(=O)Nc2cc3c(cc2Br)OCCCO3)c1,,4.78 µM (active)
CCn1c(=O)c(=O)[nH]c2c(=O)oc3ccc(S(=O)(=O)Nc4ccc(OC)cc4)cc3c21,1.02,
CN(C(=O)CSc1nnc(NC(=O)Nc2ccccc2)s1)c1ccccc1,-6.6,
O=S(=O)(c1ccc2nc(N3CCN(c4cccc(Cl)c4)CC3)ccc2c1)N1CCCCC1,0.918,
CCC(=O)Nc1ccccc1-c1nc2ccccc2n(CC(=O)Nc2ccc(C)c(C)c2)c1=O,-0.959,
Cc1cccc(C(=O)NCC(=O)OCC(=O)N(C)CC(=O)Nc2ccccc2Cl)c1,5.48,
O=C(CN(C(=O)c1csnn1)c1cccc(Cl)c1)NC1CCCC1,0.359,
CC(=O)Nc1ccc(NC(=O)COc2ncnc3ccccc23)cc1,2.39,
